# A selection: hits, their analogues and other compounds. The true share with any hit is near 0.28%.
# Tb PFK inh-1: qHTS Assay to Find Inhibitors of T. brucei phosphofructokinase. ATP-dependent 6-phosphofructokinase (Trypanosoma brucei brucei), O15648. T. brucei PFK, ADP-Glo luminescence. Potency, µM (titrated, usually from 57.5 µM), for the others: at the top dose activity, negative = inhibition, most hits filed as inhibitors. 330,000 compounds, 0.17% hits;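 note: potency is the fitted concentration of half-maximal effect; 0% = uninhibited 1x PFK enzyme wells and -100% = no-enzyme wells; nearly all actives have a fitted effect of over 60% in size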
#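 ADP-Glo luminescence quantified ADP after 45 min at room temperature, with 1.25 nM T. brucei PFK, 0.1 mM ATP and 0.5 mM fructose-6-phosphate in pH 8.0 TEA buffer. qHTS titrations up to 57 µM; curves classified by quality.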
# PI4K2A block: qHTS for small molecular inhibitors of PI4K2A; AID 1346378, 2018; purified PI4K2A, ADP-Glo luminescence, 1 h; stronger effect = lower value; Phosphatidylinositol 4-kinase type 2-alpha (Homo sapiens), Q9BTU6; activity change, negative = inhibition, % at 76.9 µM; 420,000 compounds, 0.13% hits; in the data active = activity change below about -50%; inconclusive = mostly about -30% to -49%;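 note: -100% = wells without enzyme as full effect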
#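 Compounds are screened against recombinant PI4K2A using PI as substrate and ATP, the latter dispensed at 300 microM. Reactions run one hour at ambient temperature before ADP-Glo detection; full inhibition defined by wells lacking enzyme.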
# USP2a inh: qHTS Assay for Inhibitors of Ubiquitin-specific Protease USP2a Using CHOP2 as the Reporter; USP2 core, Ub-CHOP2 coupled fluorogenic reporter, 485/531; 330,000 compounds, 0.01% hits; Ubiquitin carboxyl-terminal hydrolase 2 (Homo sapiens), O75604; AID 463254, 2010; Potency, µM (series often up to 38.3 µM), for the others: top-dose activity change, negative = inhibition, hits mostly inhibitors;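 note: potency is the fitted concentration of half-maximal effect; plate controls were DMSO wells for no effect and full inhibition by NEM control for full effect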
#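 Cell-free coupled assay: 10nM USP2 core preincubated 30min RT with compound in Tris-HCl pH 8.0/CaCl2/CHAPS buffer, then 25nM Ub-CHOP2 and 25nM reporter substrate; fluorescence (Ex 485/Em 531) read after 60min RT, normalized to NEM inhibition, concentration-response curves fitted.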
# Pin1 inh: qHTS Assay to Find Inhibitors of Pin1; Peptidyl-prolyl cis-trans isomerase NIMA-interacting 1 (Homo sapiens), Q13526; Pin1 FP peptide displacement, HiFluor488, 10 min; Potency, µM (top dose mostly 115 µM), inactives show at the highest dose activity, negative = inhibition, usual class: inhibitors; 390,000 compounds, 0.009% hits; active = well fitted inhibition curve with a large enough effect in the polarisation, with a control signal flat, not every such curve was filed as active; inconclusive = small, poorly fitted or top-dose-only effect, or effect the other way, or a change in a side signal; inactive = no such curve, though single readings can be large or run the other way; the % refers to the polarisation; note: potency is the fitted concentration of half-maximal effect; % is set by controls: 0 for no effect and ±100 for the full control effect
# Target sequence (Q13526 whole entry, looked up): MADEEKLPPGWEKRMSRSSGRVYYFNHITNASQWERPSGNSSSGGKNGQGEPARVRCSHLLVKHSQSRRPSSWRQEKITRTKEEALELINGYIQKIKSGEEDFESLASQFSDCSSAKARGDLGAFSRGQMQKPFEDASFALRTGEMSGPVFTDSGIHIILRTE
# PGK inhibitor: qHTS Assay to Find Inhibitors of Phosphoglycerate Kinase. Phosphoglycerate kinase, glycosomal (Trypanosoma brucei brucei), P07378. PGK/GAPDH coupled, Kinase-Glo luminescence, 60 min. Potency, µM (titrated, usually from 57.5 µM), without a hit: top-dose activity change, negative = inhibition, actives largely listed as inhibitors. 380,000 compounds, 0.043% hits; note: potency is the fitted concentration of half-maximal effect; % is set by controls: 0 for no effect and ±100 for the full control effect; nearly all actives have a fitted effect of over 60% in size
# Target sequence (P07378 whole entry, looked up): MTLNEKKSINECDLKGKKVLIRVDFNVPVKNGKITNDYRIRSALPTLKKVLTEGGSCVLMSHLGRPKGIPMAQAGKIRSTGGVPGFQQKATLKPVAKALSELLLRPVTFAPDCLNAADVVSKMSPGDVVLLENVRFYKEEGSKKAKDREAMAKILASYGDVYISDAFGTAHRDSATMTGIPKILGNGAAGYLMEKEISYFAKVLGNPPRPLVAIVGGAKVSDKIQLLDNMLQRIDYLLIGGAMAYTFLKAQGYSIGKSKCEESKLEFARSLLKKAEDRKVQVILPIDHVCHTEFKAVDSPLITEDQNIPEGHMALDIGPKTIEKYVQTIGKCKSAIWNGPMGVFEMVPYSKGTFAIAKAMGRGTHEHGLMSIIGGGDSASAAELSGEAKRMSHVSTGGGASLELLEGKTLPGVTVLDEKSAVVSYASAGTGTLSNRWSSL
#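 Recombinant glycosomal PGK reaction used 1,3-bisphosphoglycerate generated in-well by GAPDH (100nM final) in 100mM TEA pH 7.6, 5mM MgCl2, 0.01% Tween-20. After 60 minutes at room temperature, ATP was read by Kinase-Glo Plus luminescence end-point.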
# Tb PFK KinaseGlo: Tb PFK orthogonal confirmatory assay using ATP depletion (Kinase-Glo Plus) as an alternative measure of Tb PFK activity: Hit Validation; Potency, µM (doses to about 57.5 µM), for the others: at the top dose inhibition; Tb PFK enzyme, ATP depletion, Kinase-Glo Plus luminescence; shares compounds with Tb PFK inh-1; 1,100 compounds, 47% hits; calls by dose curve; note: potency is the fitted concentration of half-maximal effect; nearly all actives have a fitted effect of over 60% in size
# Tb PFK inh-2: Inhibitors of T. brucei phosphofructokinase: Hit Validation. AID 504637, 2011. Potency, µM (top dose mostly 57.5 µM), for inactives: at the highest dose activity change, negative = inhibition, actives largely listed as inhibitors. 1,100 compounds, 41% hits. shares compounds with Tb PFK inh-1. purified T. brucei PFK, ADP-Glo luminescence, 45 min;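 note: potency is the fitted concentration of half-maximal effect; plate controls were full PFK enzyme control for no effect and no enzyme control for full effect; nearly all actives have a fitted effect of over 60% in size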
# Numbers without * were called inactive; i = inactive; ? = inconclusive; / = no result shown. Unless noted, calls come from the whole dose curve; as a rule, active = well fitted curve in the direction sought with a large enough effect; inconclusive = small, poorly fitted or top-dose-only effect, or another doubt; inactive = no such curve, though single readings can be large; an effect the other way counts as inactive or inconclusive.
SMILES,Tb PFK inh-1,PI4K2A block,USP2a inh,Pin1 inh,PGK inhibitor,Tb PFK KinaseGlo,Tb PFK inh-2
O=C(OCC#CCSc1nnc(-c2cccc3ccccc23)o1)c1sc2ccccc2c1Cl,/,/,/,8.4%,/,/,/
COc1ccc(-c2ccc3ncnc(NCC4CCCO4)c3c2)cc1OC (stereo unspecified),/,/,/,-1.6%,/,/,/
Cc1nc2cc(NC(=O)COc3ccc(C#N)cc3)ccc2n1-c1ccccc1,21.3µM*,8.0,7.2%,-4.9%,6.4%,?,?
Cc1ccc(NS(=O)(=O)c2cc3c(cc2F)NC(=O)CC3)cc1C,/,/,/,-4.6%,/,/,/
CCCCc1ccc(-n2nnnc2SCC(=O)Nc2cc(OC)c([N+](=O)[O-])cc2C)cc1,?,3.4,2.4%,11.8%,-0.8%,6.7%,-1.6%
C/C=C(/C(=C/C)c1ccc(OC(C)=O)cc1)c1ccc(OC(C)=O)cc1,/,-1.0,/,/,/,/,/
COc1ccc(-c2nc3ccccc3c(=O)n2Cc2ccccc2)cc1OCc1ccc(NC(C)=O)cc1,/,/,/,12.5%,/,/,/
CC(=O)n1cc(C(C[N+](=O)[O-])SCCN)c2ccccc21 (stereo unspecified),?,7.3,-1.1%,18.9%,2.9%,-19.9%,?
COc1ccnc2c1CCCCC2S(=O)c1nc2ccccc2[nH]1 (stereo unspecified),/,-2.1,/,/,/,/,/
O=C(OCC#CCSc1nnc(-c2cccc3ccccc23)o1)c1sc(Cl)c(Cl)c1Cl,/,/,/,-5.2%,/,/,/
Clc1ccc(CSC2=NCCCN2)cc1Cl,5.36µM*,-19.9,4.1%,?,-3.9%,10.7µM*,21.3µM*
CCOc1ccc(NC(=O)Cn2sc3nc(C)cc(C)c3c2=O)cc1,?,-2.4,-1.4%,9.6%,0.1%,?,8.49µM*
COCCc1ccc(OCC2CO2)cc1 (stereo unspecified),/,2.5,/,/,/,/,/
CC(C)(CS(=O)(=O)[O-])NC(=O)CC[N+](C)(C)CCO,0.675µM*,-21.4,6.9%,/,2.24µM*,0.239µM*,0.426µM*
COc1ccc(C2Nc3ccccc3C(=O)N2Cc2ccccc2C)cc1COc1ccc(NC(C)=O)cc1 (stereo unspecified),/,/,/,7.6%,/,/,/
Cc1c(Cl)sn(-c2ccc(Cl)cc2)c1=O,6.75µM*,0.3,2.1%,1.4%,2.3%,3.01µM*,5.36µM*
O=C(COc1ccc(F)cc1Cl)Nc1ccc(S(=O)(=O)Nc2nccs2)cc1,1.2µM*,-2.7,2.7%,7.5%,-8.6%,0.953µM*,1.07µM*
O=C(O)c1ccc(-n2cccc2/C=C2/SC(=O)N(CC(=O)N3CCCC3)C2=O)cc1,?,-11.9,0.5%,?,?,4.78µM*,5.36µM*
COc1ccccc1NC(=O)COC(=O)c1cc2c(s1)CCC2,?,-3.6,-0.6%,-3.7%,?,/,/
O=C(O)c1ccccc1SC1=NS(=O)(=O)c2ccccc21,/,/,/,-15.0%,/,/,/
Cc1c(Cl)cccc1NC(=O)C(=O)NNC(=O)c1ccccc1F,?,-3.1,-3.4%,1.7%,i,-27.2%,?
CCc1nn2c(=O)cc(-c3ccncc3)nc2s1,/,/,/,-1.1%,/,/,/
Cc1cc(C)c2c(=O)n(CC(=O)NCCCN3CCOCC3)sc2n1,8.49µM*,-0.1,1.4%,2.2%,i,?,10.7µM*
Cc1cc(C)c(C)c(S(=O)(=O)N2CCN(S(=O)(=O)c3ccc4c(c3)OCCO4)CC2)c1C,/,/,/,1.3%,/,/,/
Cc1ccc(CN2C(=O)N/C(=C\c3cccn3-c3cccc(C(=O)O)c3)C2=O)cc1,?,-24.5,?,-22.3%,?,?,?
SMILES,Tb PFK inh-1,PI4K2A block,USP2a inh,Pin1 inh,PGK inhibitor,Tb PFK KinaseGlo,Tb PFK inh-2
COc1ccc(C(=O)O/N=C(\C)c2nccs2)cc1,-26.3%,?,2.3%,-1.4%,?,/,/
Cc1c(P(=S)(c2ccccc2)c2ccccc2)c2ccccc2n1C/C=C/c1ccccc1,/,/,/,0.7%,/,/,/
CCCC(=O)Nc1ccc(O)c(C(C)=O)c1,/,-1.1,/,/,/,/,/
Nc1ncc(-c2cccc(-c3nn4c(=O)cc(N5CCNCC5)nc4s3)c2)cn1,/,/,/,35.3%,/,/,/
Sc1ccccc1Cl,/,2.4,/,/,/,/,/
CC(=O)NS(=O)(=O)c1ccc(NC(=O)CSc2ccc(Cl)cc2)cc1,30.1µM*,0.3,1.5%,-0.9%,-6.9%,13.5µM*,30.1µM*
CC(=O)N1CCN(c2cccc(Nc3nn4c(=O)c5ccccc5nc4s3)c2)CC1,/,/,/,0.5%,/,/,/
O=C(N/N=C/c1ccc2c(c1)OCO2)c1cccs1,-4.0%,-7.2,2.0%,-1.5%,-19.0%,/,/
CC(=O)Nc1cc([As](=O)(O)O)ccc1O,?,4.8,4.9%,-1.3%,-8.0%,?,?
CN1CCc2cccc3c2[C@@H]1Cc1ccc(O)c(O)c1-3,4.26µM*,-10.2,3.0%,-9.8%,-8.3%,1.69µM*,6.01µM*
CCn1c(=O)c2c(nc(C=Cc3ccc(OC)c(OC)c3)n2C)n(CC)c1=O,/,-1.8,/,/,/,/,/
S=C(NCCCN1CCOCC1)N1CCN(c2cccc(Cl)c2)CC1,?,?,0.6%,-4.9%,6.6%,21.3µM*,26.9µM*
Cc1cccc(Cn2ncc3c4sc(C)cc4n(C)c3c2=O)c1,/,/,/,1.8%,/,/,/
CC(=O)N1CCN(c2nc(-c3ccc(Br)cc3)cs2)CC1,/,/,/,-5.8%,/,/,/
C=CC#CC[N+]1(CC#Cc2ccccc2)CCOCC1,?,-1.5,?,39.1%,i,-29.1%,?
S=C(NCc1ccccc1)N1CCN(c2cccc(Cl)c2)CC1,26.9µM*,1.6,7.1%,0.2%,3.1%,23.9µM*,26.9µM*
Clc1ccc(-c2nnn3c2nc(NCc2ccc4c(c2)OCO4)c2ccccc23)cc1,/,0.5,/,-0.8%,-1.1%,/,/
